Test results taken from PubChem BioAssay (EPA / NIEHS).
Records with an inconclusive call do not appear. Activity calls are given as the source filed them. Rule for the calls, unless noted: active = hit-call score of the fitted dose curve at least 0.9, where 1 is the maximum; inactive = score below 0.9.

Experiments:
[1] = target: Paired box protein Pax-6 (Homo sapiens) (UniProt P26367); test: ATG_Pax6_CIS: Attagene CIS-FACTORIAL HepG2 Assay for human Paired Box 6 (PAX6) (AID 2282956); details: HepG2 CIS-FACTORIAL PAX6 reporter transcription, RNA readout; actives raise or lower the signal
Outline: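 Multiplexed cis-reporter HepG2 system; 24 h treatment; reporter mRNA read by RT-PCR/CE fluorescence; bidirectional fit vs DMSO.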

[2] = ATG_PXRE_CIS: Attagene CIS-FACTORIAL HepG2 Assay for human Pregnane X Receptor Element (PXRE) (AID 2282957); details: HepG2 Attagene CIS-FACTORIAL PXRE reporter, mRNA; actives raise or lower the signal
Outline: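 HepG2 cells transiently transfected with cis-regulated multiple reporter transcription units; endogenous factor activity measured as reporter mRNA 24 h after dosing. RT-PCR, fluorescent primer extension, HpaI digestion, capillary electrophoresis; bidirectional fit versus DMSO baseline.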

[3] = ATG_PPRE_CIS: Attagene CIS-FACTORIAL HepG2 Assay for human Peroxisome Proliferator-activated Response Element (PPRE) (AID 2282958); details: HepG2 PPRE cis-element reporter, Attagene transcription factor profiling; actives raise or lower the signal
Outline: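 Transcript-level reporter induction in transfected HepG2 cells after 24 h chemical exposure, quantified by fluorescence from RT-PCR products separated by capillary electrophoresis.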

[4] = ATG_RORE_CIS: Attagene CIS-FACTORIAL HepG2 Assay for human RAR-related Orphan Receptor Element (RORE) (AID 2282959); details: HepG2 Attagene cis-factorial RORE reporter, mRNA; actives raise or lower the signal
Outline: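 Multiplexed reporter assay measuring mRNA induction from a cis promoter element in transiently transfected HepG2 cells after 24 h treatment. Detection via RT-PCR and capillary electrophoresis fluorescence; DMSO serves as baseline.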

[5] = ATG_Sox_CIS: Attagene CIS-FACTORIAL HepG2 Assay for human SRY-box transcription factor (SOX) (AID 2282960); details: HepG2 Attagene cis-factorial SOX reporter, mRNA; actives raise or lower the signal
Outline: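 Cells were transfected with reporter constructs under cis-regulatory promoters, then exposed to chemicals for 24 h. Reporter transcripts were quantified by fluorescence after RT-PCR and capillary electrophoresis; activity was fitted in both directions against DMSO.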

[6] = target: Transcription factor Sp1 (Homo sapiens) (UniProt P08047); test: ATG_Sp1_CIS: Attagene CIS-FACTORIAL HepG2 Assay for human Specificity Protein 1 (Sp1) (AID 2282961); details: HepG2 Sp1 cis-reporter transcription, actives raise or lower the signal
Outline: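 Measures mRNA induction of an Sp1-linked reporter in HepG2 cells 24 h post-dosing. Multiplexed reporters read by RT-PCR and capillary electrophoresis; DMSO serves as negative control and baseline.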

[7] = ATG_SREBP_CIS: Attagene CIS-FACTORIAL HepG2 Assay for human Sterol Regulatory Element Binding (SREBP) (AID 2282962); details: HepG2 Attagene cis-factorial SREBP reporter, mRNA; actives raise or lower the signal
Outline: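 mRNA induction of transfected cis-promoter reporters in HepG2 cells, 24 h post-dose. Detection: RT-PCR with 6-FAM-labelled products, HpaI digest, capillary electrophoresis. DMSO served as negative control and baseline.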

[8] = target: Signal transducer and activator of transcription 3 (Homo sapiens) (UniProt P40763); test: ATG_STAT3_CIS: Attagene CIS-FACTORIAL HepG2 Assay for human Signal Transducer and Activator of Transcription 3 (STAT3) (AID 2282963); details: HepG2, Attagene cis-factorial STAT3 reporter transcription; actives raise or lower the signal
Outline: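 Values derive from bidirectional fits relative to DMSO of reporter mRNA levels, measured by RT-PCR with capillary electrophoresis, in HepG2 cells carrying transiently transfected cis-regulated reporter units and exposed 24 h.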

[9] = ATG_TA_CIS: Attagene CIS-FACTORIAL HepG2 Assay for human TA Basal Promoter (AID 2282964); details: HepG2 Attagene CIS-factorial TA basal promoter reporter; actives raise or lower the signal
Outline: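 HepG2 cells transiently transfected with multiplexed cis-promoter reporter units, dosed 24 h. Reporter mRNA measured by RT-PCR, 6-FAM labelling, HpaI digestion and capillary electrophoresis; bidirectional fit versus DMSO baseline, serving as background control.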

[10] = ATG_TCF_b_cat_CIS: Attagene CIS-FACTORIAL HepG2 Assay for human T-Cell-Factor with beta-catenin (TCF/b-cat) (AID 2282965); details: HepG2 TCF/beta-catenin cis-reporter transcription, actives raise or lower the signal
Outline: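 HepG2, transient MRTU transfection, cis-element-driven reporters (endogenous TFs). 24 h compound exposure. Readout: reporter mRNA by RT-PCR + 6-FAM primer extension, HpaI digest, capillary electrophoresis. Gain/loss fit vs DMSO baseline.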

[11] = ATG_TAL_CIS: Attagene CIS-FACTORIAL HepG2 Assay for human TAL Basal Promoter (AID 2282966); details: HepG2 Attagene cis-factorial TAL promoter reporter; actives raise or lower the signal;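 note: background control endpoint measuring basal TAL promoter reporter mRNA not a specific factor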
Outline: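 HepG2 cells were transiently transfected with promoter-driven multiplexed reporter units and dosed for 24 h. Reporter mRNA was measured by RT-PCR with capillary electrophoresis fluorescence; bidirectional fits used DMSO as baseline, serving as a background control.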

[12] = ATG_TGFb_CIS: Attagene CIS-FACTORIAL HepG2 Assay for human Transforming Growth Factor (TGF) (AID 2282967); details: HepG2 Attagene CIS TGFb reporter, mRNA transcription; actives raise or lower the signal
Outline: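 HepG2 cells transiently transfected with cis-promoter-driven multiplexed reporter units; 24 h compound exposure. Reporter mRNA measured by RT-PCR, 6-FAM labeling, HpaI digestion and capillary electrophoresis; bidirectional fit versus DMSO baseline.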

[13] = ATG_VDRE_CIS: Attagene CIS-FACTORIAL HepG2 Assay for human Vitamin D Receptor Element (VDRE) (AID 2282968); details: HepG2 VDRE cis-reporter transcription, actives raise or lower the signal
Outline: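 Cell-based multiplexed reporter format in human liver HepG2 cells, 24 h post-dose. Fluorescence from capillary electrophoresis of reporter cDNA gives the signal, with DMSO as negative control and baseline.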

[14] = target: X-box-binding protein 1 (Homo sapiens) (UniProt P17861); test: ATG_Xbp1_CIS: Attagene CIS-FACTORIAL HepG2 Assay for human X-box Binding Protein 1 (XBP1) (AID 2282972); details: HepG2 XBP1 cis-element reporter, Attagene multiplex; actives raise or lower the signal
Outline: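 Fluorescence-labelled cDNA fragments from reporter transcripts, separated by capillary electrophoresis, give the signal. Source: HepG2 cells transfected with promoter-driven reporter units, harvested 24 h post-dose. DMSO served as reference for bidirectional curve fitting.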

[15] = ATG_M_19_TRANS: Attagene TRANS-FACTORIAL HepG2 Assay for M19 Transcription Factor (Internal Marker) (AID 2282974; active = hit-call score of the fitted dose curve at least 0.9, where 1 is the maximum); details: HepG2 Attagene TRANS-FACTORIAL M19 internal marker reporter
Outline: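 After transfection of HepG2 with GAL4-UAS-driven reporter constructs, cells are dosed for 24 h. Total RNA is reverse-transcribed, reporter sequences PCR-amplified and labelled, then HpaI-digested and sized by capillary electrophoresis.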

[16] = ATG_GAL4_TRANS: Attagene TRANS-FACTORIAL HepG2 Assay for GAL4 (Internal Marker) (AID 2282976; active = hit-call score of the fitted dose curve at least 0.9, where 1 is the maximum); details: HepG2 Attagene TRANS GAL4 internal marker reporter
Outline: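 HepG2 cells transiently transfected with multiplexed GAL4-UAS reporter constructs were dosed for 24 h. Reporter mRNA was measured by RT-PCR, 6-FAM primer extension, HpaI digestion and capillary electrophoresis, and gain of signal was fitted relative to DMSO.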

[17] = target: Nuclear receptor subfamily 1 group I member 3 (Homo sapiens) (UniProt Q14994); test: ATG_CAR_TRANS: Attagene TRANS-FACTORIAL HepG2 Assay for human Constitutive Androstane Receptor (CAR) (AID 2282969; active = hit-call score of the fitted dose curve at least 0.9, where 1 is the maximum;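 note: activators raise reporter mRNA above DMSO so AC50 marks induction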); details: HepG2 Attagene TRANS-FACTORIAL CAR reporter
Outline: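 HepG2 cells transiently transfected with GAL4-UAS reporter units; TRANS format reads activity of exogenous chimeric NR-Gal4 protein. After 24 h dosing, reporter mRNA quantified by RT-PCR, 6-FAM labelling and capillary electrophoresis; gain of signal fitted against DMSO.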

[18] = target: Steroid hormone receptor ERR1 (Homo sapiens) (UniProt P11474); test: ATG_ERRa_TRANS: Attagene TRANS-FACTORIAL HepG2 Assay for human Estrogen-Related Receptor alpha (ERRa) (AID 2282971; active = hit-call score of the fitted dose curve at least 0.9, where 1 is the maximum); details: HepG2 Attagene TRANS reporter, ERRa transactivation
Outline: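 HepG2 cells transiently transfected with multiplexed GAL4-UAS reporter units reading chimeric ERRa-Gal4 activity; 24 h compound exposure. Reporter mRNA measured by RT-PCR, 6-FAM labelling, HpaI digest and capillary electrophoresis; gain of signal fitted versus DMSO baseline.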

[19] = target: Estrogen-related receptor gamma (Homo sapiens) (UniProt P62508); test: ATG_ERRg_TRANS: Attagene TRANS-FACTORIAL HepG2 Assay for human Estrogen-Related Receptor gamma (ERRg) (AID 2282977; active = hit-call score of the fitted dose curve at least 0.9, where 1 is the maximum;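 note: hits increase reporter signal over DMSO so potencies reflect activators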); details: HepG2 Attagene TRANS reporter, ERRg transactivation
Outline: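 Transient HepG2 transfectants, 24 h compound exposure, GAL4-UAS reporter mRNA by RT-PCR/6-FAM labelling/capillary electrophoresis; positive direction vs DMSO.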

Measured: AC50

Chain of Transcription factor Sp1 (Homo sapiens) (P08047 whole entry, looked up): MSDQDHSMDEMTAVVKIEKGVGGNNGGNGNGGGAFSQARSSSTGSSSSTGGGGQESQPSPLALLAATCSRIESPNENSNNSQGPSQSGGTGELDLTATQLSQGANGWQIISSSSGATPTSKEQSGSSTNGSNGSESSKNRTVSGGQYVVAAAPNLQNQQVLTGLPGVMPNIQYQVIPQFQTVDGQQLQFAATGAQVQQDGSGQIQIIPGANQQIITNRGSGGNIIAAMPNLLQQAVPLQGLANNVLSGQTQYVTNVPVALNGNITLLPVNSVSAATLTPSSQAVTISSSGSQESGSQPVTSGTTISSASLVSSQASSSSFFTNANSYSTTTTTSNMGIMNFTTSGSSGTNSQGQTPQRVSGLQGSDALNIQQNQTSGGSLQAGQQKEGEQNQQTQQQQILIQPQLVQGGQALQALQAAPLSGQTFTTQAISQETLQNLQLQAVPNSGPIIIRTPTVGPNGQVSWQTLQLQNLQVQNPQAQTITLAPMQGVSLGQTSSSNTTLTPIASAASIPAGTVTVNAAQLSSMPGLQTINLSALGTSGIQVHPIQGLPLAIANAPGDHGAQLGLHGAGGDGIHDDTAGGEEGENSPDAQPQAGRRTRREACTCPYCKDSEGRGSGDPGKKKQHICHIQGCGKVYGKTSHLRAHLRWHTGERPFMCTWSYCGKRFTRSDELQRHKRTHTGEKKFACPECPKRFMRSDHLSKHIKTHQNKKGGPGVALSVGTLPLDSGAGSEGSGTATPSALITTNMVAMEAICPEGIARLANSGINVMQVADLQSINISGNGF
Chain of X-box-binding protein 1 (Homo sapiens) (P17861 whole entry, looked up, the tested form may be a part): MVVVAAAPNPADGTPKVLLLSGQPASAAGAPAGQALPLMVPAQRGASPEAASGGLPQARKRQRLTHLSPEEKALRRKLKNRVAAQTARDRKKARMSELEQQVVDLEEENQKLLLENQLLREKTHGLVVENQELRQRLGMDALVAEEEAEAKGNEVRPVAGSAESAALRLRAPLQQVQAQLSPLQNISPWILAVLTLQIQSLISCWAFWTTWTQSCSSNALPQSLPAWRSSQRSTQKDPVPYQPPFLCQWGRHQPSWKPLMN
Chain of Paired box protein Pax-6 (Homo sapiens) (P26367 whole entry, looked up): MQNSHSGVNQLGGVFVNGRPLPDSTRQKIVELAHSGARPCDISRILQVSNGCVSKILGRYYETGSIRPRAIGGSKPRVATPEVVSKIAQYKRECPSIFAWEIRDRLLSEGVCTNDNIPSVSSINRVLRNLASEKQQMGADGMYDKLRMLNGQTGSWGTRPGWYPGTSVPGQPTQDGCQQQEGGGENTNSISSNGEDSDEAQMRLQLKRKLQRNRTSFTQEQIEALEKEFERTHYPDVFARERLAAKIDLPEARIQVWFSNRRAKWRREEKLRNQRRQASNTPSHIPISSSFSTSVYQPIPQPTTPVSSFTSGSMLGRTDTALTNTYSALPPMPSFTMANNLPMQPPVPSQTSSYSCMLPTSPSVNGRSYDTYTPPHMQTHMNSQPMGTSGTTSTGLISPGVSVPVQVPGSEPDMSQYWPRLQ
Chain of Signal transducer and activator of transcription 3 (Homo sapiens) (P40763 whole entry, looked up): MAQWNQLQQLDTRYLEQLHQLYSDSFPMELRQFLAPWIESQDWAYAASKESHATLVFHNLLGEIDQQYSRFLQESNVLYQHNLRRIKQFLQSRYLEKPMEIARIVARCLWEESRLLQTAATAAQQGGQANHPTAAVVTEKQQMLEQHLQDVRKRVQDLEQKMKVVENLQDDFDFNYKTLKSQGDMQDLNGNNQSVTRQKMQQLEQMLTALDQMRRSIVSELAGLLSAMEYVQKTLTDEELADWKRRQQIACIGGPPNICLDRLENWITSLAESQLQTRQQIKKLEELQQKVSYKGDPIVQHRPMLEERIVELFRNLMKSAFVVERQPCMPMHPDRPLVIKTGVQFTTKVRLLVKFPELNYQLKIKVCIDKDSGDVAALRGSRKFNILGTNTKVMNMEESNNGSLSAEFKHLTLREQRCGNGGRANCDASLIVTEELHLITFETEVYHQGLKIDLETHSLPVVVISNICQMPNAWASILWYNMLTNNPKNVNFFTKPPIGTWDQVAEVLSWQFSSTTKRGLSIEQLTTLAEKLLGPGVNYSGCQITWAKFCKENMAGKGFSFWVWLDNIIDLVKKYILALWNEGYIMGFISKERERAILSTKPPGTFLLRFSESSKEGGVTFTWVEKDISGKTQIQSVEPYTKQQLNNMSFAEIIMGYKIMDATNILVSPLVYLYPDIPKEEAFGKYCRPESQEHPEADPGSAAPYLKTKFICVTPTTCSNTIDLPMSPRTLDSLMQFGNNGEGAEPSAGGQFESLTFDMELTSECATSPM
Chain of Nuclear receptor subfamily 1 group I member 3 (Homo sapiens) (Q14994 whole entry, looked up, the tested form may be a part): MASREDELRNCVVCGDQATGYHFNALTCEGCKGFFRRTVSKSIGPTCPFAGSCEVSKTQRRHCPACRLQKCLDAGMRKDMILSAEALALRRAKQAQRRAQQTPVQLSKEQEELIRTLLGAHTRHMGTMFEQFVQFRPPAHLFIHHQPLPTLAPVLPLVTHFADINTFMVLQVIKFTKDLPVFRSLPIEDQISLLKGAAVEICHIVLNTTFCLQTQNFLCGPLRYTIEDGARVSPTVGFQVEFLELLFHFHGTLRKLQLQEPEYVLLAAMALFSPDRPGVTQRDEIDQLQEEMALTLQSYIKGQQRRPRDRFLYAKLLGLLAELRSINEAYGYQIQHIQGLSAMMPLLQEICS
Chain of Estrogen-related receptor gamma (Homo sapiens) (P62508 whole entry, looked up, the tested form may be a part): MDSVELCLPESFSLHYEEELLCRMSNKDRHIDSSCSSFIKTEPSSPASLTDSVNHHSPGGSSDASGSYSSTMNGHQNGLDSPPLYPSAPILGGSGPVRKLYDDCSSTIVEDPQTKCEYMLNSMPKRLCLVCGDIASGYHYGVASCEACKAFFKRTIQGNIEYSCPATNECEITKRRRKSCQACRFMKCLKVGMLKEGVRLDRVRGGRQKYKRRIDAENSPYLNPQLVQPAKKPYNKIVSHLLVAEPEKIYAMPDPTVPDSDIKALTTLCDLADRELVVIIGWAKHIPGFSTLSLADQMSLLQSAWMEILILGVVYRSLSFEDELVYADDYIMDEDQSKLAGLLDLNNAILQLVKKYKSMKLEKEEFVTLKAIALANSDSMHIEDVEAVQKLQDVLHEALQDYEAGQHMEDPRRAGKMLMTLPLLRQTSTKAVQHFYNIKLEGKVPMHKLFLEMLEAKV
Chain of Steroid hormone receptor ERR1 (Homo sapiens) (P11474 whole entry, looked up, the tested form may be a part): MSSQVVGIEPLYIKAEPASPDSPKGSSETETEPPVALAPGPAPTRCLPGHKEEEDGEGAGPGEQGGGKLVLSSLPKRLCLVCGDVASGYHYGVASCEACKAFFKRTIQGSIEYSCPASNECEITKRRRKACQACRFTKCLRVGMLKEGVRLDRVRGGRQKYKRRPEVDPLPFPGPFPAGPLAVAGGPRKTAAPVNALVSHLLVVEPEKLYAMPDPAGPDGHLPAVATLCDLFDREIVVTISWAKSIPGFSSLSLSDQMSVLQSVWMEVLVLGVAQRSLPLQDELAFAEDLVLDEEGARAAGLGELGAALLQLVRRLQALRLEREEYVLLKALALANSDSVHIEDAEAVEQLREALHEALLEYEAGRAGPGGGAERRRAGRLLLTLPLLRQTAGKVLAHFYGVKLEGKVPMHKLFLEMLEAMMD

COc1ccc(CCC(C)=O)cc1
not listed: [17] | [18] | [19]
inactive: all other assays above

CC=Cc1ccc(OCC)c(O)c1
active: [2] 65.8 µM
not listed: [15] | [16] | [17] | [18] | [19]
inactive: all other assays above

CC(=O)C(C)O (centres undefined)
not listed: [15] | [17] | [18] | [19]
inactive: all other assays above

CCCCN(CCCC)C(=O)N(CCCC)CCCC
active: [1] 37.2 µM | [2] 0.753 µM | [3] 61 µM | [5] 52.2 µM | [6] 46.8 µM | [7] 54.6 µM | [9] 25.5 µM | [10] 60.6 µM | [11] 50.2 µM | [12] 59.6 µM | [13] 7.92 µM
inactive: [4] | [8] | [17] | [14] | [16]

CC(C=O)Cc1ccc(C(C)(C)C)cc1 (centres undefined)
active: [2] 27.6 µM
not listed: [15] | [16] | [17] | [18] | [19]
inactive: all other assays above

CC(=O)c1c(C)c([N+](=O)[O-])c(C(C)(C)C)c([N+](=O)[O-])c1C
active: [2] 2.28 µM | [12] 100 µM | [13] 4.01 µM
not listed: [15] | [16] | [18] | [19]
inactive: all other assays above

CCCCCCCCCCCCCCCC(=O)OC/C=C(C)/C=C/C=C(C)/C=C/C1=C(C)CCCC1(C)C
active: [2] 3.09 µM | [13] 2.37 µM
not listed: [18] | [19]
inactive: all other assays above

O=C(Nc1ccc([N+](=O)[O-])cc1)Nc1ccc([N+](=O)[O-])cc1 (tested in a mixture with another compound)
not listed: [15] | [16] | [17] | [18] | [19]
inactive: all other assays above

CSCCC=O
active: [2] 10.9 µM
not listed: [15]
inactive: all other assays above
